Structures are written as SMILES. Out of some 4,500 compounds screened, about 200 (4.4%) were called active. Many of the other results were omitted from the sample, so actives are more common in it than they were. A number with no mark means an inactive call.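 How the source made its calls: active means cell survival measured by absorbance rises more than 2.5-fold over infected cells without compound; inactive means the rest.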

This assay is described as follows: survival after telomere uncapping, modulators, primary screen, cell-based (AID 1259312).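 Further: virus expresses mutant telomerase RNA that uncaps telomeres and kills cells; compound added 2 days after infection so exposure lasts 3 days.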 The conditions noted are these: HCT116 + Ad-hTR-mut, MTT, 5 d; at 10 µM, hits give high values.
For `N#CC1=C(N)C(C#N)(C#N)C2=CCCC2C12CCCCC2` (configuration not stated), the fold change was 2.06. On to `O=C1CC(c2cc3c(cc2Br)OCO3)c2ccc3ccccc3c2N1` (configuration not stated), for which the fold change is 1.01.

As for `Cc1cc(=O)[nH]c(SCc2ccon2)n1`, the fold change entry was “inactive”. In the case of `CC(=O)Nc1nonc1NC(=O)C(F)(F)F` it was -1.07; in that of `O=[N+]([O-])c1cccc(S(=O)(=O)Nc2ccc(I)cc2)c1`, 1.39; in that of `CC1(C)CC2CC(C)(CN2S(=O)(=O)c2ccc(N)cc2)C1` (configuration not stated), -1.15. Next, `O=C(COc1ccccc1)N=Nc1c(O)[nH]c2ccccc12`: “inactive”. On to `Nc1ccc(N2CCOCC2)c(Br)c1`, for which the fold change is -1.07. Next, `CCOC(=O)/C(C#N)=C\c1cccn1C`: -3.87; `COc1ccc2c(c1)-c1c(ssc1=S)C(C)(C)N2`: 3.31 (active).

On to `O=C(O)CSc1nc(SCc2ccccc2)nc2ccccc12`, for which the fold change was 1.5. Next, `Cc1sc(NC(=O)Cn2nc(C(F)(F)F)cc2C)c(C(N)=O)c1C`: -1.23; `Cc1csc(NC(=O)c2ccnn2C)n1`: 1.09; `O=c1[nH]c2ccc(F)cc2c(=O)c2ccccc12`: 1.22. As to `O=[N+]([O-])c1ccc2c(c1)Cc1cc([N+](=O)[O-])ccc1-2`, the fold change was -1.19. `O=c1nc(N2CCOCC2)nc(Nc2ccccc2)[nH]1`: the fold change entry was “active”. Next, `c1ccc(CCn2c(-c3ccccc3)csc2=Nc2ccccc2)cc1`: -2.95; `CCOC(=O)C1=C(C)OC(N)=C(C#N)C1c1cccs1` (configuration not stated): 2.09.

`C/C(=N/Nc1ccc([N+](=O)[O-])cc1)c1ccc(/C(CCl)=N/Nc2ccc([N+](=O)[O-])cc2)s1`: the fold change is -1.04. On to `Cc1ccc(C)c(-c2c(C#N)c(N)nc3c2CCCCC3)c1`, for which the fold change was -1.2. Next, `NC(=O)CCCc1c[nH]c2ccccc12`: 1.03; `O=C1C(=Cc2c[nH]c3ccccc23)C(=O)c2ccccc21`: -1.41. In the case of `Cc1sc(NC(=O)Cn2cnc([N+](=O)[O-])n2)c(C(N)=O)c1C` it was 1.35; in that of `Oc1ccc2ccccc2c1CNCCNCc1c(O)ccc2ccccc12`, 3.72 (active). In the case of `Cc1ccc(-c2c(C#N)c(N)nc3c2CCCC3)c(C)c1` it was 1.09; in that of `CC(C)(C)c1cc(C(C)(C)C)c(O)c(C(C)(C)C)c1`, -1.04. On to `CS(=O)(=O)Nc1ccc2c3c(cccc13)CC2`, for which the fold change was 2.67 (active).

On to `Cc1nccn1CCC(=O)O`, for which the fold change was 5.01 (active). In the case of `CCCCNC(=O)Cn1cc([N+](=O)[O-])cn1` it was -2.9; in that of `Cc1ccc(C(c2c(C)[nH]n(-c3ccccc3)c2=O)c2c(C)[nH]n(-c3ccccc3)c2=O)o1`, 1.83. Next, `O=C(Nc1ccc(I)cc1)C1CC(=O)N(C2CCCCC2)C1` (configuration not stated): 2.18; `O=[N+]([O-])c1cccnc1NCCc1cccs1`: -2.56. Next, `O=[N+]([O-])c1ccc(NS(=O)(=O)c2ccccc2)c([N+](=O)[O-])c1`: 3.49 (active); `CN1CCC2(CC1)C(C#N)=C(N)Oc1n[nH]c(C(=O)OC(C)(C)C)c12`: -1.08; `Cn1c(=O)oc2ccc(S(=O)(=O)Nc3ccc4c(c3)n(C)c(=O)n4C)cc21`: -1.89. Consider `O=c1[nH]n2cc(-c3[nH]ncc3[N+](=O)[O-])cnc2c1[N+](=O)[O-]`, for which the fold change is 4.1 (active). Regarding `COC(=O)C1=C(CSCc2ccco2)NC(=O)NC1c1ccc(C)cc1C` (configuration not stated), the fold change is -1.35. Turning to `Nc1n[nH]c(-c2cccnc2)n1`, the fold change is 2.61 (active). In the case of `Nc1ccc(Cn2ccnc2)cc1` it was -1.06; in that of `Brc1cccc(-c2nnc(SCc3ccon3)o2)c1`, -2.29; in that of `CCCCCCCNC(=O)c1ccco1`, 1.1.

On to `CN(c1ccccc1)c1nc(N)nc(CSc2nnc(-c3ccc(F)cc3)n2C)n1`, for which the fold change is 1.9.

`CCCCCCC1(C)OCO/C1=C\C[N+](C)(C)C` (configuration not stated): the fold change was -1.62. In the case of `CN1CCN(S(=O)(=O)c2ccc(Br)cc2)CC1` it was 3.8 (active). `OC1CCC2Cc3ccccc3N=C12` (configuration not stated): the fold change is -1.24.

Regarding `Cn1c(SC2CCOC2=O)nc2ccccc2c1=O` (configuration not stated), the fold change was -1.35. For the molecule `O=S(=O)(NCc1cccnc1)c1cccs1`, the fold change is -1.29. With `O=C(O)CCn1cnnn1`, the fold change was -1.36. With `CC1(C)CCC[C@@]2(C)C1CCC1(C)OC(=O)CC12` (some centres not stated), the fold change was -3.56.

Turning to `O=C(O)CN(CP(=O)(O)O)CP(=O)(O)O`, the fold change is -4.38. For `O=[N+]([O-])c1ccc(N2CCCCC2)cc1N1CCOCC1`, the fold change was -1.29. In the case of `CCOC(=O)c1c(NC(=O)c2cccs2)sc2c1CCCCC2` it was 1.37. With `Cn1c(=S)n(CCSc2nc3ccccc3n2C2CCCCC2)c2ccccc21`, the fold change was -2.22. In the case of `NCCCNc1ccc(Cl)cc1[N+](=O)[O-]`, the fold change is -1.5.

For `O=[N+]([O-])c1ccc(N2CCCC2)cc1Sc1cccc2cccnc12`, the fold change was 1.11. Regarding `N#Cc1c(N)sc2c1CCCCC2`, the fold change is 3 (active).

Take `CC1(C)C=Cc2c(c3ccccc3[nH]c2=O)O1`: the fold change was -1.4. Next, `CC(=O)Nc1sc2c(c1C(=O)O)CCCC2`: 2.88 (active); `O=C(Nc1sc2c(c1C(=O)O)CCCCC2)c1cccs1`: -1.49. Next, `CCOC(=O)c1c(NC(=O)C(F)(F)F)sc2c1CCN(C(=O)OCC)C2`: 1.21; `Clc1cccc(N=Cc2cc3ccccc3nc2Cl)c1Cl`: 3.42 (active); `COc1cc(C2C(C(=O)OC3CCCCC3)=C(C)NC3=C2C(=O)CC(C)(C)C3)cc(OC)c1OC` (configuration not stated): -1.82. Next, `CN(C)c1ccc(/C=C2/SC(=S)NC2=O)cc1`: 2.2. Regarding `O=c1cc(-c2ccc(O)cc2)oc2c(O)c(O)ccc12`, the fold change was 1.16. For the molecule `CN(C)CCCN1C(=O)C(O)=C(C(=O)c2cccs2)C1c1cccs1` (configuration not stated), the fold change is -1.86. As to `Cc1nnc(SCC(=O)Nc2sc3c(c2C#N)CCC3)s1`, the fold change is -1.54. In the case of `Fc1ccccc1CSC1=NCCN1` it was 3.44 (active); in that of `O=C1c2ccccc2NC2(C(=O)Nc3ccccc32)N1c1ccc2c(c1)oc1ccccc12` (configuration not stated), 1.13. Take `CN(C)C(=O)CSc1nnc(N)s1`: the fold change was 3.85 (active). Next, `CC1(C)O[C@@H]2[C@H](O1)[C@@H](CO)O[C@H]2n1cnc2c(N)ncnc21`: -1.14; `CCCCNC(=O)OCCSC(=S)NCCC`: 2.45; `S=c1[nH]nc(CCc2ccccc2)n1Cc1ccccc1`: 1.25. Next, `C1=NC(Cc2cccc3ccccc23)NC1` (configuration not stated): 4.23 (active). As to `S=C(Nc1ccccc1)N1CCOCC1`, the fold change was 3.11 (active). Next, `Cc1ccc2c(c1)-c1c(ssc1=S)C(C)(C)N2`: 2.39; `Clc1[nH]nc2ccccc12`: 1.09. As to `COc1ccc(Oc2coc3cc(O)ccc3c2=O)cc1`, the fold change is -2.75. For the molecule `COc1ccc(NC(=O)Nc2cccc(Cl)c2)cc1`, the fold change is 1.1. Next, `c1ccc(CC2COC(C3=N[C@@H](Cc4ccccc4)CO3)=N2)cc1` (some centres not stated): 1.27.

Regarding `Brc1ccc2nc(SCCOc3ccccc3)[nH]c2c1`, the fold change is -1.46. Next, `Cc1cc(C)c(C#N)c(SCc2cc(=O)[nH][nH]2)n1`: 3.11 (active); `CC(C)CC(=O)NC1CCCCCC1`: -1.5. For `N[C@@H](CSCC(=O)O)C(=O)O`, the fold change is 2.87 (active). In the case of `ON=C1C2CC3CC(C2)CC1C3` it was -1.41; in that of `COC(=O)Cn1c(=O)c2ccccc2n(CC(=O)OC)c1=O`, -1.31; in that of `O=S(=O)(c1ccccc1)N1CCN(C(c2ccccc2)c2ccccc2)CC1`, 3.51 (active). With `O=c1[nH]snc1N1CCOCC1`, the fold change was -1.16. As to `O=C(O)CCSc1ncnc2ccccc12`, the fold change was -3.11.

With `CCCCC(CC)C(=O)NC(C)(C)C` (configuration not stated), the fold change was 1.34. In the case of `Clc1cccc(Cl)c1-c1noc(CSc2nc3ccccc3s2)n1`, the fold change was -1.38.

Take `CCOC(=O)C1=C(C)NC2=C(C(=O)CC(C)(C)C2)C1c1ccc(C)s1` (configuration not stated): the fold change is -1.32. Next, `CCOC(=O)c1sc(N2N=C(C)/C(=C\c3ccc(C)o3)C2=O)nc1C`: -1.12; `CC1=C(C(=O)OCC2CCCO2)C(c2ccc(C)o2)C2=C(CCCC2=O)N1` (configuration not stated): 1.18; `Cn1nnnc1SCC(=O)Nc1ccc(F)c(Cl)c1`: -2.05. `CCCN1CC=C2C(C#N)=C(N)C(C#N)(C#N)[C@H](c3ccsc3)[C@H]2C1`: the fold change is 2.9 (active).

Consider `COc1cc(N=Cc2cc(Cl)cc(Cl)c2O)c(OC)cc1Cl`, for which the fold change result is “inactive”. Next, `CN1C2CC(OC(=O)C(CO)c3ccccc3)CC1C1OC12` (configuration not stated): 2.65 (active); `Cc1cc(C(F)(F)F)nn1CC(N)=O`: 3.13 (active); `O=[N+]([O-])c1cc(Cl)ccc1NC1CCCCC1`: 4.77 (active). With `CC(=O)Nc1ccc(S(=O)(=O)N2CCCC2C(=O)NC2CC2)cc1` (configuration not stated), the fold change is -1.03. Consider `CCOC(=O)C(C(C)=O)C(C(C)=O)C(=O)OCC` (configuration not stated), for which the fold change is 1.67. On to `c1ccc(-c2nc3ccccc3nc2-c2ccccc2)cc1`, for which the fold change was -1.02. As to `S=c1nc(-c2ccccc2Cl)[nH][nH]1`, the fold change is -1.2.

As to `O=C1N=C(N2CCOCC2)S/C1=C\C1=Cc2ccccc2OC1`, the fold change was -1.34. In the case of `O=C(Nc1nonc1NC(=O)c1ccc2c(c1)OCO2)c1ccc2c(c1)OCO2` it was -1.22.

On to `O=C(COc1ccc(Br)cc1)NCC1CCCO1` (configuration not stated), for which the fold change is -1.54.

With `Oc1ccc(Br)cc1C=Nc1cc(Cl)cc(Cl)c1`, the fold change entry was “inactive”.

With `O=C(c1ccc(COc2ccc(Cl)cc2Cl)o1)n1cc(Br)cn1`, the fold change is -1.16. On to `O=[N+]([O-])c1ccc(NCCO)c([N+](=O)[O-])c1`, for which the fold change is 1.74.

For `Cc1[nH]nc2c1C1(CCCCC1)C(C#N)=C(N)O2`, the fold change was -1.09. Next, `CS(=O)(=O)N1CCc2cc(S(=O)(=O)N3CCC(c4ccccc4)CC3)ccc21`: 1.49; `c1ccc2c(c1)c1ccccc1c1nc3c4ccccc4c4ccccc4c3nc21`: 4.67 (active).
